# Assay outcomes: PubChem, several laboratories
# APP transl inh: inhibitors of APP translation via 5'UTR reporter, primary screen, APP 5'UTR luciferase, SH-SY5Y cells | SH-SY5Y APP 5'UTR-luciferase reporter, luminescence | inhibition, % at 2 µM | 190,000 compounds, 0.82% hits | AID 1285, 2008;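 active = inhibition above a set limit, derived from the sample mean plus 3 SD, cut at about 45% in these data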
# NF-kB neuron act: activators of NF-kB expression in neurons, primary screen, cell-based, HTS | 190,000 compounds, 1.6% hits | AID 1239, 2008 | fold change at 12.5 µM | human neuronal cells, NF-kB reporter expression; hits give high values; in the data active = fold change above about 3.3
# APP 5'UTR act: activators of APP 5'UTR luciferase reporter, primary screen, SH-SY5Y cells | SH-SY5Y APP 5'UTR luciferase reporter, luminescence; zero percent = DMSO vehicle wells | activation, % at 2 µM | 190,000 compounds, 1% hits;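 active = activation above a set limit, based on mean plus 3 SD of controls, cut at about 140% in these data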
# STAT1 activator: STAT1 signaling activators, primary screen, cell-based, HTS, luciferase reporter; AID 932, 2007; activation (% of control), % at 5.5 µM; 200,000 compounds, 2.6% hits; NIH 3T3 STAT1-luciferase reporter, IFN-gamma, luminescence; 100% = IFN-gamma alone, no compound;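 active = activation above the screen-wide mean activation plus 3 SD, cut at about 130% in these data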
# Wee1 degr inh: Wee1 degradation inhibitors, primary screen, cell-based, HeLa, Wee1K328M-luciferase, luminescence. 220,000 compounds, 1.2% hits. AID 1321, 2008. reporter increase, % at 5 µM. Wee1-like protein kinase (Homo sapiens), P30291. HeLa Luc-Wee1K328M stability; 100% = proteasome inhibitor MG132 effect;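 active = activation above the mean of all tested compounds plus 3 SD, set per screening run, cut at about 8.8% in these data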;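 also: cells exposed to compound for 20 h before luminescence read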
# Target sequence (P30291 whole entry K328M): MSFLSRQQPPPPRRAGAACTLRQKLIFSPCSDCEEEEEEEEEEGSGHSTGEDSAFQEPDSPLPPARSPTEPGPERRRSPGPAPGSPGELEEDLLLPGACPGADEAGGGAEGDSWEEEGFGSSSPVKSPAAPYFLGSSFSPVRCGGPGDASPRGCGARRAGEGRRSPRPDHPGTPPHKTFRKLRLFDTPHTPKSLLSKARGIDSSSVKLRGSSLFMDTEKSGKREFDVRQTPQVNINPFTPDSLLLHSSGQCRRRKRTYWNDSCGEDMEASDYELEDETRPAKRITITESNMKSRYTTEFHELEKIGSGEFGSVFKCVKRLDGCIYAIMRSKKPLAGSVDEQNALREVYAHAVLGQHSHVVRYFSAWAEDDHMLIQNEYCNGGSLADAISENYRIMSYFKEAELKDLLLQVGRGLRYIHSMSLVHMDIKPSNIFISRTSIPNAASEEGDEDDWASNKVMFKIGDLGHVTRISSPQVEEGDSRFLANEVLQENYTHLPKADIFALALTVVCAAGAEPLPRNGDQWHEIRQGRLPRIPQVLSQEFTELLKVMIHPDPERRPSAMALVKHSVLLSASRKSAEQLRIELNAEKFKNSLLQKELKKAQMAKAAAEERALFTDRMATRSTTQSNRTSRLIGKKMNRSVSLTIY
# Hsp70 act: Hsp70 transcriptional activators, primary screen, cell-based, HeLa, Hsp70 promoter luciferase, luminescence, 10 µM; HeLa Hsp70 promoter luciferase reporter; scaled: vehicle 0, proteasome-inhibitor control 100%; activation, % at 10 µM; 200,000 compounds, 0.04% hits;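 active = activation above the mean across all tested compounds plus 3 SD, cutoff set per campaign, cut at about 5.5% in these data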
# STAT1 act conf: STAT1 signaling activators, confirmation, cell-based, HTS, luciferase reporter; activation (% of control), % at 5.7 µM; 1,200 compounds, 97% hits; NIH 3T3 STAT1-luciferase reporter, IFN-gamma potentiation, luminescence; 100% = IFN-gamma EC80 alone, no compound; shares compounds with STAT1 activator;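 active = activation above a set limit carried over from the earlier primary STAT1 screen, cut at about 140% in these data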
# NFkB act: NF-kB reporter activators, TNF-alpha stimulated, counter-screen for STAT1 activator project, cell-based, HEK293T, luciferase luminescence; shares compounds with STAT1 activator; 100% = TNF-alpha with vehicle only; activation (% of control), % at 5.7 µM; 1,200 compounds, 43% hits;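 active = activation above the mean of solvent-only control wells plus 3 SD, set per campaign, cut at about 130% in these data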;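 also: TNF-alpha given at a submaximal dose yielding about 80% of full reporter signal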
# STAT3 act STAT1c: STAT3 reporter activation by STAT1 hits, confirmation, counter-screen for STAT1 activator project, U3A cells, luciferase, luminescence. 1,200 compounds, 46% hits. activation (% of control), % at 5.7 µM. shares compounds with STAT1 activator. IL-6; cells lack STAT1; 100 = IL-6 alone, no compound effect;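 active = activation above the solvent-only control well mean plus 3 SD, set per plate batch, cut at about 110% in these data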;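 also: higher means more STAT3 reporter activation so hits are non-selective activators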
# A number is an active result; – = inactive; · = not tested or not shown. An excerpt weighted towards active compounds, which were near 4.8% of everything screened.
SMILES,APP transl inh,NF-kB neuron act,APP 5'UTR act,STAT1 activator,Wee1 degr inh,Hsp70 act,STAT1 act conf,NFkB act,STAT3 act STAT1c
Clc1ccc(-c2cn3c(n2)SCC3)cc1,–,4.8,153,158,–,–,183,137,122
N#C/C(=N\Nc1ccc(Cl)cc1)C(=N)N1CCCCC1,–,7.4,190,223,–,–,316,149,118
O=C(/C=C/c1ccccc1Cl)Nc1cccc(S(=O)(=O)NC2=NCCCCC2)c1,–,–,–,–,–,–,·,·,·
CCCCNC(=O)CSc1nc2ccc(N3CCOCC3)cc2c(=O)n1Cc1ccc(OC)cc1,–,–,–,158,–,–,148,–,117
COC(=O)C1=C(N)N(c2ccccc2C(F)(F)F)C2=C(C(=O)CCC2)C1c1ccc2c(c1)OCO2 (centres undefined),–,–,–,–,–,–,·,·,·
COc1ccc(OCc2cnc(Cl)s2)cc1,–,–,–,–,–,–,·,·,·
CC(=O)Nc1ccc(-c2csc(Nc3ncccn3)n2)cc1,–,–,141,155,–,–,168,–,111
O=C(N/N=C/c1ccc([N+](=O)[O-])o1)c1cc(-c2ccncc2)nc2ccccc12,–,–,–,–,–,–,·,·,·
CCN(CC)CCP(=O)(c1ccccc1)c1ccccc1,–,–,–,–,–,–,·,·,·
CC(=O)Nc1nc2ccc(-c3nc4ccccc4o3)cc2s1,–,5.5,–,167,–,–,200,135,115
Cc1ccc(-c2cc(N)n(-c3ccc(F)cc3)n2)cc1,–,–,–,155,–,–,142,–,–
Cc1nn(C(=O)c2cccs2)c(N)c1-c1ccccc1,–,3.4,–,162,–,–,183,137,–
COc1ccc(C(=O)/C=C/Nc2cccc(C)n2)cc1OC,–,4.1,–,171,–,–,209,–,–
CCCNC(=O)COC(=O)c1ccc(N2CCCC2)c([N+](=O)[O-])c1,–,–,–,–,–,–,·,·,·
Cc1ccc(C(=O)NNC(=S)NC(=O)c2ccc(Cl)cc2)cc1,–,–,–,–,–,–,·,·,·
CC(C)OC(=O)c1cc(NC(=S)Nc2ccc([N+](=O)[O-])cc2)cc(C(=O)OC(C)C)c1,·,–,·,–,–,–,·,·,·
Cc1scc(C(=O)N/N=C/c2ccc(Cl)s2)c1C,–,–,–,151,–,–,181,–,–
Cc1ccc(C(=O)Nc2ccc(SC(F)F)cc2)s1,–,–,–,173,–,–,205,141,–
CSc1ccccc1C(=O)Nc1ccc2c(c1)OCCO2,–,–,–,–,–,–,·,·,·
Cc1cc(/C=C2\SC(=S)N(C)C2=O)c(C)n1-c1ccc(O)cc1,·,·,·,·,–,·,·,·,·
Oc1cc2ccccc2cc1-c1nnc2n1-c1ccccc1SC2,–,–,–,–,–,–,·,·,·
Cc1nc2ccc(-c3nc4ccccc4o3)cc2[nH]1,–,7,143,195,–,–,232,–,–
Oc1ccc(O)c(Cc2nc3ccccc3s2)c1,–,–,–,–,–,–,·,·,·
O=C(O)/C=C\C(=O)Nc1ccccc1C#Cc1ccc(Br)cc1,–,8,158,159,–,–,131,–,–
Cc1ccc(N2C(=O)CC(n3ccnc3)C2=O)cc1C (centres undefined),–,–,–,–,–,–,·,·,·
SMILES,APP transl inh,NF-kB neuron act,APP 5'UTR act,STAT1 activator,Wee1 degr inh,Hsp70 act,STAT1 act conf,NFkB act,STAT3 act STAT1c
c1ccc2c(c1)N1CCCN=C1N2CCN1CCCCC1,–,–,–,–,–,–,·,·,·
Cc1nc2nc[nH]n2c(=O)c1NS(C)(=O)=O,–,–,–,–,–,–,·,·,·
O=[N+]([O-])c1ccc(/C=N/N=C/c2ccc([N+](=O)[O-])o2)o1,94,–,–,182,–,–,135,138,–
O=C1CC(NN2CCCCC2)C(=O)N1c1ccccc1 (centres undefined),–,–,–,–,–,–,·,·,·
CCNc1nc(N)nc(-c2cc(Cl)ccc2O)n1,–,6.8,215,196,–,–,288,145,167
Cc1cccc(/C(N)=N/OC(=O)c2ccc(Cl)cc2Cl)c1,–,–,139,161,–,–,222,–,114
Clc1ccccc1Nc1nc(-c2cccnc2)cs1,–,7.8,195,168,–,–,226,134,111
N#CC1=C(N)SC(N)=C(C#N)C1c1ccc(C(F)(F)F)cc1,–,–,–,–,–,–,·,·,·
Cc1ccc(CNc2ccc3c(c2)ncn3C(C)(C)C)cc1,–,–,165,167,–,–,198,135,128
COC(=O)C1(Cc2ccccc2)NC(c2ccc(F)cc2)C2C(=O)N(C)C(=O)C21 (centres undefined),–,–,–,–,–,–,·,·,·
CCc1ccc(NC(=O)c2noc3c2CCCCC3)cc1,–,4.5,202,164,–,–,219,144,112
O=[N+]([O-])c1ccccc1/C=C/C=N/N1CCCCC1,–,4.5,–,155,–,–,178,–,111
COc1ccc(NC(=O)c2noc3c2CCCCC3)cc1,–,6.7,166,169,–,–,212,138,–
CCN(CC)S(=O)(=O)c1ccc(C(=O)OCC(=O)Nc2ccc(-c3nc4ccc(C)cc4s3)cc2)cc1,–,–,151,153,–,–,175,–,–
COc1ccc(N=C(C)C2=C(O)c3ccccc3C2=O)cc1,–,5.4,206,165,–,–,209,–,–
C/C(CC(=O)Nc1cc(C)cc(C)c1)=N\NC(=O)c1ccccn1,–,–,–,–,–,–,·,·,·
C=CCNc1nc(-c2cccc(OC)c2O)nc2ccccc12,–,–,–,–,–,–,·,·,·
COc1ccc(C(C)=O)cc1CSc1nc2ccccc2c(=O)n1-c1ccccc1,–,–,–,–,–,–,·,·,·
CC(C)(C)N(NC(=O)Nc1ccccc1)C(=O)c1ccccc1Cl,–,–,–,–,–,–,·,·,·
CCOC(=O)Cn1c(CN2CCN(c3cccc(Cl)c3)CC2)nc2c1c(=O)[nH]c(=O)n2C,–,–,–,–,–,–,·,·,·
